From PubChem BioAssay
Calls of active or inactive are those of the source.

Experiments:
[1] = tested on: PRMT1 (protein arginine N-methyltransferase 1); assay: small molecules binding arginine methyltransferase PRMT1 – biochemical, small-molecule microarray, 635 nm fluorescence, primary screen (AID 1088); details: higher = more signal;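 also: binding of Prmt1 protein to compounds spotted on small-molecule microarray slides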
[2] = growth effects on S. cerevisiae YJM789 – YJM789 clinical isolate, OD600, 24 h, basal, primary screen (AID 1089); details: higher = more signal, called active from +8 up or from −8 down;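 also: growth of clinical yeast isolate S. cerevisiae YJM 789 seeded 1000 cells per well; test concentration not given here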
[3] = S. pombe growth modifiers, basal conditions – strain 972, OD600, 24 h, no modulator, primary screen (AID 1090);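 also: basal condition with compound alone and no growth modifier present; test concentration not given here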; details: S. pombe 972 growth, higher = more signal, called active from +8 up or from −8 down
[4] = budding yeast growth modifiers under rapamycin – strain BY4716, OD600, 96 h, primary screen (AID 1091); also: test concentration not given here; details: S. cerevisiae BY4716 + rapamycin, higher = more signal, called active from +8 up or from −8 down
[5] = biological target: Torsin-1A-interacting protein 2 (Homo sapiens) (UniProt Q8NFQ8); assay: small molecules binding lysate-expressed LULL1 – cell lysate, human LULL1 lysate, 635/667 nm fluorescence, primary screen (AID 1092); details: small-molecule microarray, hLULL1 lysate binding, 635 nm fluorescence; higher = more signal;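 also: probe is lysate of COS7 cells overexpressing human LULL1; score merges per-feature 667 nm fluorescence with signal-to-noise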
[6] = optical density change of DRC41 E. coli – strain DRC41, OD650, 24 h, E. coli filamentation project, primary screen (AID 1093);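 also: MC1000 strain lacking acrAB efflux and sulA so SOS filamentation is blocked; test concentration not given here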; details: E. coli DRC41 growth, higher = more signal, called active from +8 up or from −8 down
[7] = probe aLefty2 binding to arrayed compounds – biochemical, biotinylated probe, 635/667 nm fluorescence, primary screen (AID 1094); details: small-molecule microarray, higher = more signal;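 also: score merges spot fluorescence near 667 nm with spot signal-to-noise ratio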
[8] = tested on: Noggin (protein binding on small-molecule microarray); assay: small molecules binding Noggin protein – biochemical, 635/667 nm fluorescence, primary screen (AID 1095); details: 635 nm fluorescence, higher = more signal;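 also: score merges 667 nm feature fluorescence with signal to noise over triplicate slides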
[9] = biological target: Neurogenic locus notch homolog protein 3 (Homo sapiens) (UniProt Q9UM47); assay: small molecules binding NOTCH3 protein – biochemical, 635/667 nm fluorescence, primary screen (AID 1096); details: small-molecule microarray, 635 nm fluorescence, higher = more signal
[10] = probe aEGFR binding to arrayed compounds – biochemical, biotinylated probe, 635/667 nm fluorescence, primary screen (AID 1097); details: small-molecule microarray, higher = more signal;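 also: probe is a biotinylated anti-EGFR antibody binding compounds printed on slides; score combines fluorescence near 667 nm and signal to noise of each spot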
[11] = tested on: Plasmodium falciparum Sir2 (PF13_0152, Sir2A); assay: Plasmodium falciparum Sir2A binding compounds – biochemical, small-molecule microarray, 635 nm fluorescence, primary screen (AID 1098); details: fluorescence 635 nm, higher = more signal;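 also: score merges spot fluorescence intensity with its signal-to-noise ratio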
[12] = probe aDKK1 binding to arrayed compounds – biochemical, biotinylated probe, 635/667 nm fluorescence, primary screen (AID 1099); details: small-molecule microarray, higher = more signal;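 also: score merges 667nm spot fluorescence with signal to noise across triplicate slides; reference of the scale not given here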
[13] = probe aCHRDL2 binding to arrayed compounds – biochemical, biotinylated probe, 635/667 nm fluorescence, primary screen (AID 1100); details: small-molecule microarray, higher = more signal
[14] = change in splice reporter luminescence, either direction, cell-based, HEK293, spliceosome inhibition project, primary screen (AID 1101); details: HEK293 splicing luciferase reporter, 24 h, higher = more signal, called active from +8 up or from −8 down;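 also: HEK293 cells carrying a splicing-competent luciferase reporter gene; test concentration not given here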
[15] = biological target: Fibroblast growth factor 10 (Homo sapiens) (UniProt O15520); assay: compounds binding fibroblast growth factor 10 – biochemical, small-molecule microarray, 635 nm fluorescence, primary screen (AID 1102); details: FGF10 binding, fluorescence 635 nm, higher = more signal
[16] = tested on: glycogen synthase kinase-3 (GSK3A per assay name; protocol says GSK3B); assay: compounds binding glycogen synthase kinase-3 – biochemical, small-molecule microarray, 635 nm fluorescence, GSK3A, primary screen (AID 1103); details: fluorescence 635 nm, higher = more signal; also: the record names both GSK3A and GSK3B
[17] = biological target: Epidermal growth factor receptor (Homo sapiens) (UniProt P00533); assay: compounds binding epidermal growth factor receptor – biochemical, small-molecule microarray, 635 nm fluorescence, primary screen (AID 1104); details: EGFR binding, higher = more signal;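 also: score merges 667 nm emission intensity with spot signal to noise over triplicate slides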
[18] = biological target: Follistatin-related protein 3 (Homo sapiens) (UniProt O95633); assay: compounds binding follistatin-related protein 3 – biochemical, small-molecule microarray, 635 nm fluorescence, primary screen (AID 1105); details: FSTL3 binding, higher = more signal;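 also: score merges emission near 667 nm and signal to noise per printed spot across three slides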
[19] = biological target: Dickkopf-related protein 1 (Homo sapiens) (UniProt O94907); assay: small molecules binding DKK1 protein – biochemical, small-molecule microarray, 635 nm fluorescence scan, primary screen (AID 1106); details: higher = more signal;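 also: score merges emission near 667 nm with signal to noise over three replicate slides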
[20] = tested on: Inhibin beta A chain (activin A); assay: small molecules binding activin A – biochemical, small-molecule microarray, 635 nm fluorescence scan, primary screen (AID 1107); details: INHBA, higher = more signal;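 also: mouse activin A protein probed at 4.33 µg/mL on printed slides; score merges bound-protein fluorescence near 667 nm with spot signal-to-noise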

Sequence of Follistatin-related protein 3 (Homo sapiens) (O95633 whole entry, looked up): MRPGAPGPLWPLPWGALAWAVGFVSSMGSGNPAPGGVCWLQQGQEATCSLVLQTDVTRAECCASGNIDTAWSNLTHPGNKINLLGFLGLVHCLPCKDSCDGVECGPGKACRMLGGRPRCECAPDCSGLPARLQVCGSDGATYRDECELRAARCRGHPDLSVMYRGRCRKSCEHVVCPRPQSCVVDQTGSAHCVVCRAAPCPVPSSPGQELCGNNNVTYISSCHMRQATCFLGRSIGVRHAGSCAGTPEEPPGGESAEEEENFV
Sequence of Dickkopf-related protein 1 (Homo sapiens) (O94907 whole entry, looked up): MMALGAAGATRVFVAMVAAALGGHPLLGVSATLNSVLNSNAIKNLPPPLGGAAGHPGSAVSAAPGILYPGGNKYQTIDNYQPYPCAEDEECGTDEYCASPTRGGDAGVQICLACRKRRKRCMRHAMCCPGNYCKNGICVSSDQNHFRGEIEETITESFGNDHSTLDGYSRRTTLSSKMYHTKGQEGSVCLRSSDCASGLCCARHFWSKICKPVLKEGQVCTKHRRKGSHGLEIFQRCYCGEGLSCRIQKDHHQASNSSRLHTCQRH
Sequence of Epidermal growth factor receptor (Homo sapiens) (P00533 whole entry, looked up): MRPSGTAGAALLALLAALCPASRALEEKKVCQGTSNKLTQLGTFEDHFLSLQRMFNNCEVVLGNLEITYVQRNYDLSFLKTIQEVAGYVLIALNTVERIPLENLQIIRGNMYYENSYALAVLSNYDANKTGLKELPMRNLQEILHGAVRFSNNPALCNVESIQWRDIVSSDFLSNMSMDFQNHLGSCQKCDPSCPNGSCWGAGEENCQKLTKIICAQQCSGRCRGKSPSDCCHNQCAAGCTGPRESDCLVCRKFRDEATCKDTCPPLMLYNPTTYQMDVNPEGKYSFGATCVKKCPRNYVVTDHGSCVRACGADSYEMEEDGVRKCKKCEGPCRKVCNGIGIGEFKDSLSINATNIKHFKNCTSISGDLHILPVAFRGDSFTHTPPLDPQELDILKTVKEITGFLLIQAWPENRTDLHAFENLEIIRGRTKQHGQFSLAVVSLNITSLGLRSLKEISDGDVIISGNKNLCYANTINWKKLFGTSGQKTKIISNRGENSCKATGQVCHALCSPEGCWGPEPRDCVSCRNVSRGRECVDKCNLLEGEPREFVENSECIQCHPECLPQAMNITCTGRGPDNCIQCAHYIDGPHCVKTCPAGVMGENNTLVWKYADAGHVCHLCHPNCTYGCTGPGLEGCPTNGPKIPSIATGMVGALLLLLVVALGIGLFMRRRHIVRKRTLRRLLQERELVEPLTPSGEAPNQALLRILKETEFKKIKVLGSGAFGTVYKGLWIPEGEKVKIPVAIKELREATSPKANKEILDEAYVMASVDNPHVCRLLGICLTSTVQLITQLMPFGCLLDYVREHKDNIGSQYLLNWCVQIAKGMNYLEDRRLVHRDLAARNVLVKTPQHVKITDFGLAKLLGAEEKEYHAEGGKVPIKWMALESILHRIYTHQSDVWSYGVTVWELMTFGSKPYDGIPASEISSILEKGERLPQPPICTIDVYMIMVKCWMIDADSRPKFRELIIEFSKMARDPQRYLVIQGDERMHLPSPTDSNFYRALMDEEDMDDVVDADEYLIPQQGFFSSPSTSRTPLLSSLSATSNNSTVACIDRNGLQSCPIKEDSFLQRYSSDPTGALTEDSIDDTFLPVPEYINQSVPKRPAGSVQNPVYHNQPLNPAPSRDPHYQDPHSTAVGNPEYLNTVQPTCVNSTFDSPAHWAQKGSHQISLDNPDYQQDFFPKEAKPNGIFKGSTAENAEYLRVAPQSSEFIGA
Sequence of Fibroblast growth factor 10 (Homo sapiens) (O15520 whole entry, looked up): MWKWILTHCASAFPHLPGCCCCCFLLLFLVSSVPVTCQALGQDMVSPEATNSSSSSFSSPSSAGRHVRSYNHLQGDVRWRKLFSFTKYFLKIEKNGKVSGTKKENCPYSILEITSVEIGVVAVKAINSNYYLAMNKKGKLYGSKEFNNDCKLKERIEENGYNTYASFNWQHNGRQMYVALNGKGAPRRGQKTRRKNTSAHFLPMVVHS
Sequence of Torsin-1A-interacting protein 2 (Homo sapiens) (Q8NFQ8 whole entry, looked up): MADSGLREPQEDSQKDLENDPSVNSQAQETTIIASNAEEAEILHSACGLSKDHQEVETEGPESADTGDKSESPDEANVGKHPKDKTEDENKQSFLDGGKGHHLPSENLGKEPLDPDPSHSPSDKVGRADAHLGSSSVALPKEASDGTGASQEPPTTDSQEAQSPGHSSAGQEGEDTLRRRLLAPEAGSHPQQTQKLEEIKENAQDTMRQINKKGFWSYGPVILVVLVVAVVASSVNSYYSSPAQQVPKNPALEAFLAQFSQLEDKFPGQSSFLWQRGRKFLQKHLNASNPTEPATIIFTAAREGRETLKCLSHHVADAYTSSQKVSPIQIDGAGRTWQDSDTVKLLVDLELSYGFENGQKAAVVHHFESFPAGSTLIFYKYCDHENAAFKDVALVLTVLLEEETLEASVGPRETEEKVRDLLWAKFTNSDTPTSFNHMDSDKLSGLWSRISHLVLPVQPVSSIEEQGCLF
Sequence of Neurogenic locus notch homolog protein 3 (Homo sapiens) (Q9UM47 whole entry, looked up): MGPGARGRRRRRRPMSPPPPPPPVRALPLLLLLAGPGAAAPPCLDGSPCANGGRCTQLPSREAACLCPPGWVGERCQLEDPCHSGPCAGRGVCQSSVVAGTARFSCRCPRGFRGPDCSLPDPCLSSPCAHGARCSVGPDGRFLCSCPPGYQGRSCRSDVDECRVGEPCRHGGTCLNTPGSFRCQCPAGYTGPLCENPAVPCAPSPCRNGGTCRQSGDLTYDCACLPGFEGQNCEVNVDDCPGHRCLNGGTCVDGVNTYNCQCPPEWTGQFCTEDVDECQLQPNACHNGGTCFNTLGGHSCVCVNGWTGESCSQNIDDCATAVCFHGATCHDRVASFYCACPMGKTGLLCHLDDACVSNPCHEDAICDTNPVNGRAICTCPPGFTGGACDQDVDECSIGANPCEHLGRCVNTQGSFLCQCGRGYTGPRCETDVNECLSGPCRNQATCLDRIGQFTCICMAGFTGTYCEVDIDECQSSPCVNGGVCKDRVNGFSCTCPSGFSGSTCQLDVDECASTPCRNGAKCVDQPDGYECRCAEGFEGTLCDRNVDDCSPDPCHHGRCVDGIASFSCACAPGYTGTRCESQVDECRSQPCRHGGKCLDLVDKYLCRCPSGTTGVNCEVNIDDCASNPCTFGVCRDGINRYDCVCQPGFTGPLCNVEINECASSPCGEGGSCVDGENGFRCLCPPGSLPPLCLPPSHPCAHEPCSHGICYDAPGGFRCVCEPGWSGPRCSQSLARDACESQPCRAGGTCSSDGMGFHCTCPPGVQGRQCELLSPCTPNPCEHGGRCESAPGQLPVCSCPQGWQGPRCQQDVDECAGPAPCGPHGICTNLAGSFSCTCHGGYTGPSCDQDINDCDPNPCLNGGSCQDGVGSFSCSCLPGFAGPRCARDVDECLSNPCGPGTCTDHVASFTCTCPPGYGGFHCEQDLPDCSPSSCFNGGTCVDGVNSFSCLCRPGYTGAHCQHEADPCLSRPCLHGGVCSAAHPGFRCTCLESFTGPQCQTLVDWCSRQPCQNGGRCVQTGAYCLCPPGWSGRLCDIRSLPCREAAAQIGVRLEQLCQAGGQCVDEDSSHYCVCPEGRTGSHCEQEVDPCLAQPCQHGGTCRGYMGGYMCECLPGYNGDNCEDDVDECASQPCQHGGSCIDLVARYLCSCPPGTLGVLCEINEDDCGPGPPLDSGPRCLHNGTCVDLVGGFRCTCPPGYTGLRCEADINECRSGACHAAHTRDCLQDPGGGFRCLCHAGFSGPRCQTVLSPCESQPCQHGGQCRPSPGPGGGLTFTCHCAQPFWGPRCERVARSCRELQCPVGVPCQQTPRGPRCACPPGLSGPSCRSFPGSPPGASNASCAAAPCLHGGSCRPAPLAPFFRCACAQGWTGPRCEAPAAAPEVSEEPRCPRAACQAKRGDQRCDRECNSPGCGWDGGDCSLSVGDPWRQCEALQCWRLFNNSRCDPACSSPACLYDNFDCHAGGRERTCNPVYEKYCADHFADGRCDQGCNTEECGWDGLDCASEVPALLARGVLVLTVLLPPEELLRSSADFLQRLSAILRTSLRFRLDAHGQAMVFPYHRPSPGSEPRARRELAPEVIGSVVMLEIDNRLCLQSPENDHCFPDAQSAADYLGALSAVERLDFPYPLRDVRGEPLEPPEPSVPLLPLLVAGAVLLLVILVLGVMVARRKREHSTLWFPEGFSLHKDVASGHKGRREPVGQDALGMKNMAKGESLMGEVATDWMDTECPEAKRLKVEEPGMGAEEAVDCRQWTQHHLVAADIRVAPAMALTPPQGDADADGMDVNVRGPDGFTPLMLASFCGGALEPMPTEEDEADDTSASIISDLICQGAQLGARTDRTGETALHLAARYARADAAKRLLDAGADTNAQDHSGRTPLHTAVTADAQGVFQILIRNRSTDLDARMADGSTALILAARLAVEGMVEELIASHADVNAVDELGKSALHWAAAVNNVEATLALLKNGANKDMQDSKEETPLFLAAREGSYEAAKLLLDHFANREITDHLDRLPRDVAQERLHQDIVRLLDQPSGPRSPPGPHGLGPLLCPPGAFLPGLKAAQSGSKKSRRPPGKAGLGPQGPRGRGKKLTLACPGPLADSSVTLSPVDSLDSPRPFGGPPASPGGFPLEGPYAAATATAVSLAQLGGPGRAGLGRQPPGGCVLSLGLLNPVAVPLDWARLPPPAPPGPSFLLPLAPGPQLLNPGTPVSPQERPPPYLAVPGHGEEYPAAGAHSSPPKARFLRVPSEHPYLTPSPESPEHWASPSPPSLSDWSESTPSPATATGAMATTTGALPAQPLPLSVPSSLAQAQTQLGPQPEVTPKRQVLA

Row | Structure (SMILES) | composite z-score [1] | z-score [2] | z-score [3] | z-score [4] | composite z-score [5] | z-score [6] | composite z-score [7] | composite z-score [8] | composite z-score [9] | composite z-score [10] | composite z-score [11] | composite z-score [12] | composite z-score [13] | z-score [14] | composite z-score [15] | composite z-score [16] | composite z-score [17] | composite z-score [18] | composite z-score [19] | composite z-score [20]
1 | CON=C(C)CCN1CCCc2nc(C)c(C)cc21 | 1.43 | -0.596 (inactive) | -0.837 (inactive) | 0.0921 (inactive) | 1.92 | 0.0129 (inactive) | -0.0179 | 0.513 | 0.632 | 0.0376 | 0.858 | -0.117 | -0.429 | 0.205 (inactive) | 0.423 | 0.897 | 0.695 | 0.68 | 0.847 | 0.912
2 | CC(C)[C@@H](OCc1ccccc1)[C@H](C)C=NO[C@@H](C)c1cn([C@H](CO)Cc2ccccc2)nn1 | 0.195 | -2.32 (inactive) | -3.21 (inactive) | -1.14 (inactive) | 0.559 | 0.96 (inactive) | -0.186 | 0.803 | 0.543 | -0.128 | 0.38 | -0.215 | -0.357 | 0.357 (inactive) | -0.045 | 0.148 | -0.0006 | 0.105 | -0.477 | -0.245
3 | CCOC(=O)[C@H](CC(C)C)NC(=O)CCC1CC(OC(=O)NCCc2ccc(F)cc2)CC2(CCCC(COC(=O)NCCCN3CCCC3=O)O2)O1 (stereo not given in full) | 0.838 | -0.388 (inactive) | 0.531 (inactive) | 0.0799 (inactive) | 1.26 | 0.546 (inactive) | -0.132 | 0.144 | 0.965 | -0.0208 | -0.0927 | -0.234 | -0.509 | 0.764 (inactive) | 0.93 | 0.519 | 0.261 | 0.572 | 0.946 | -0.131
4 | O=C1CCCC=C1C(O)c1ccc([N+](=O)[O-])cc1 (stereo not given) | 0.0679 | -0.293 (inactive) | 0.0434 (inactive) | -0.289 (inactive) | -0.33 | 0.999 (inactive) | -0.114 | 0.111 | 0.273 | 0.613 | -0.805 | -0.0341 | -0.429 | -0.337 (inactive) | 0.59 | 0.288 | 0.406 | 0.211 | 0.133 | 0.478
5 | CC(C)=NOC(C)CN1CCCc2nc(C)c(C)cc21 (stereo not given) | 1.58 | 0.777 (inactive) | 0.516 (inactive) | 0.347 (inactive) | 1.31 | -0.196 (inactive) | 0.406 | 0.674 | 1.07 | 0.0287 | 1.19 | -0.446 | -0.696 | 0.484 (inactive) | 0.809 | 1.1 | 0.697 | 1.16 | 0.63 | 0.206
6 | CCc1cc2c(nc1CC)CCN(CCC(C)=NOC[C@@H](C)[C@H](OCc1ccccc1)C(C)C)C2 | 0.0757 | -2.41 (inactive) | -4.16 (inactive) | -1.32 (inactive) | 0.198 | -0.966 (inactive) | -0.224 | -0.249 | -1.38 | -0.25 | -0.482 | -0.375 | -0.244 | -1.3 (inactive) | -1.58 | -1.04 | -0.812 | -1.28 | -1.06 | -0.187
7 | C=CC[C@@H]1C=C[C@H](ON=CC[C@@H]2C=C[C@H](OC(C)=O)[C@@H](COC(C)=O)O2)[C@@H](CO)O1 | 1.26 | 0.953 (inactive) | 0.489 (inactive) | 0.476 (inactive) | 1.3 | 0.558 (inactive) | 0.235 | 0.984 | 1.05 | 0.169 | 1.01 | 0.182 | -0.293 | 0.743 (inactive) | 0.262 | 0.765 | 0.661 | 1.17 | 0.764 | 0.211
8 | CCN1C(=O)[C@H]2[C@H]3[C@H](O)[C@H](O)CC(=NNC(=O)OCc4ccccc4)[C@@H]3CC[C@H]2C1=O | -0.738 | -0.0309 (inactive) | -0.277 (inactive) | -0.133 (inactive) | 0.614 | 0.801 (inactive) | -0.044 | -0.0412 | -0.0028 | -0.118 | -0.16 | 0.118 | 0.78 | -0.176 (inactive) | -0.163 | -0.612 | -0.241 | -0.0709 | 0.131 | -0.291
9 | Cc1cc2c(nc1C)CCCCN2CC(O)CN1CCCc2nc(-c3ccc(Br)cc3)ccc21 (stereo not given) | 0.829 | -0.178 (inactive) | -0.616 (inactive) | -0.051 (inactive) | -0.0639 | 0.353 (inactive) | -0.0083 | 0.558 | 1.11 | 0.0122 | 0.704 | -0.0514 | -0.332 | 0.0168 (inactive) | 0.874 | 0.62 | 0.597 | 1.21 | 0.446 | 0.481
10 | C[C@@H](c1ccccc1)N1C(=O)[C@H]2[C@H]3[C@H](O)[C@H](O)CC(=NOC[C@@H](O)COCc4ccco4)[C@H]3CC[C@H]2C1=O | 0.559 | 0.342 (inactive) | 0.453 (inactive) | -0.0348 (inactive) | -1.07 | -0.378 (inactive) | -0.0772 | 0.412 | -0.233 | -0.164 | 0.975 | -0.427 | -1.27 | 0.319 (inactive) | -0.185 | 1.21 | 1.07 | 1.14 | 1.59 | 0.574
11 | COc1ccc(COC(=O)NN=C2C[C@@H](O)[C@@H](O)[C@@H]3[C@@H]4C(=O)N(Cc5ccc6c(c5)OCO6)C(=O)[C@@H]4CC[C@H]23)cc1 | 0.041 | 1.13 (inactive) | 0.713 (inactive) | -0.369 (inactive) | 0.259 | 0.434 (inactive) | 0.475 | -0.961 | -0.523 | -0.194 | -0.218 | 1.16 | 1.41 | 0.491 (inactive) | -0.67 | -0.104 | -0.953 | -0.152 | -1.03 | 0.991
